Data from PubChem BioAssay (Tox21).
A number with no mark means an inactive call. Results filed as inconclusive are left out. Where a call stands in place of a potency, no number is given. Activity calls are given as the source filed them. Unless noted, calls follow the shape of the dose curve; as a rule, active = well fitted curve in the direction sought with a large enough effect in the repeat runs; inconclusive = weak or mixed curves; inactive = no such curve, though single readings can be large; an effect the other way counts as inactive or inconclusive.

Columns and labels:
[1] = qHTS assay to identify small molecule antagonists of the sonic hedgehog signaling (Shh) pathway (AID 1259369; calls by dose curve; also: nearly all actives have a fitted effect of over 45% in size; also: potency is read from the fitted curve at half-maximal effect)
Procedure, shortened: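 3T3Gli1-Luc, conditioned-medium-stimulated, 24hr cpd, 37C/5% CO2; Gli1-driven firefly Luc luminescence after 30min RT with luciferase reagent. Cells plated 4hr before cpd.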

[2] = qHTS assay to identify small molecule agonists of the androgen receptor (AR) signaling pathway in the presence of an antagonist - cell viability counter screen (AID 1259379); also: nearly all actives have a fitted effect of over 25% in size; also: potency is read from the fitted curve at half-maximal effect
Procedure, shortened: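 Cells: MDA-kb2 (MMTV-luc, AR and GR elements), 3,000/well, 5 hr settle. Added: nilutamide 3.0uM final, then compounds (15 conc.). Incubation: 16 hr, 37C, no CO2. Read-out: CellTiter-Fluor, 1 hr, fluorescence.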

[3] = qHTS assay to identify small molecule antagonists of the estrogen receptor beta (ER-beta) signaling pathway - cell viability counter screen (AID 1259382);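 also: HEK293T cells carrying ER-beta-UAS-bla reporter stimulated with estradiol; series mostly up to about 92 µM; nearly all actives have a fitted effect of over 55% in size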
Procedure, shortened: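 Cells: ER-beta-UAS-bla HEK293T, 2,000/well, 2% CS-FBS, 6 hr settle. Cpd + E2 (1nM final), 16 hr, 37C/5% CO2. Bla FRET substrate 2 hr RT, then CellTiter-Glo 30 min RT, luminescence.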

[4] = target: Estrogen receptor (Homo sapiens) (UniProt P03372); assay: qHTS assay to identify small molecule agonists of the estrogen receptor alpha (ER-alpha) signaling pathway in the presence of an antagonist (AID 1259383; calls by dose curve; also: top concentration of the series differs between compounds; nearly all actives have a fitted effect of over 15% in size)
Estrogen receptor (Homo sapiens), sequence (P03372 whole entry, looked up): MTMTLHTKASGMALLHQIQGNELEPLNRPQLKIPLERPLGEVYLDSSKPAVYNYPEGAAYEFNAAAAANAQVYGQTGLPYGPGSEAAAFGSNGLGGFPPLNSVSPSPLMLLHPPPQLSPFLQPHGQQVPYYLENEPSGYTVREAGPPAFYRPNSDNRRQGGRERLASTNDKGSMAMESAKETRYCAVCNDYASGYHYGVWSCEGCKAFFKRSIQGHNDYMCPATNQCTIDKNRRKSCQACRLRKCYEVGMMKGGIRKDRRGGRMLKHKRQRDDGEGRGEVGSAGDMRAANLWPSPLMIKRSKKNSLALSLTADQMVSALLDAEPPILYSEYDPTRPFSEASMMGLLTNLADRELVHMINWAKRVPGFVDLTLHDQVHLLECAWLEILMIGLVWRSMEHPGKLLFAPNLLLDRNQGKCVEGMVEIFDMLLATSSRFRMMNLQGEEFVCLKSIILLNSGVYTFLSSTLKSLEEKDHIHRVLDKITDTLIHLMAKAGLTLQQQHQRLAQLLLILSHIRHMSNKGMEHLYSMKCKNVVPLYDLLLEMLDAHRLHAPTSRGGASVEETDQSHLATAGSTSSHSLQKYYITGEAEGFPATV
Procedure, shortened: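 VM7Luc4E2, endog. ER-alpha + 4×ERE-luc; charcoal-stripped FBS, phenol red-free, 5 d; 24hr plating; +10.0nM ICI-182,780 (final); cpds 15 conc, 22hr, 37C/5% CO2; ONE-Glo luminescence.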

[5] = qHTS assay to identify small molecule agonists or antagonists of the thyroid stimulating hormone receptor (TSHR) signaling pathway - wild type cell line counter screen (AID 1259384; calls by dose curve)
Procedure, shortened: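 Counter screen in untransfected Hek293: compounds (15-point titration, triplicate) plus phosphodiesterase inhibitor Ro20-1724 added after 18 h plating; 30 min RT. Intracellular cAMP via competitive d2/cryptate immunoassay, 1 h incubation.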

[6] = qHTS assay to identify small molecule agonists of the estrogen receptor alpha (ER-alpha) signaling pathway in the presence of an antagonist - cell viability counter screen (AID 1259386);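 also: cells exposed to compounds for 22 h at 37 °C before the viability read; nearly all actives have a fitted effect of over 30% in size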; also: potency is read from the fitted curve at half-maximal effect
Procedure, shortened: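 VM7Luc4E2, stripped-serum pre-culture 5 d; 24hr plating; +ICI-182,780 10.0nM final; cpds 15 conc, 22hr, 37C/5% CO2; CellTiter-Fluor added at 21hr, fluorescence 1hr later.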

[7] = qHTS assay to identify small molecule antagonists of the progesterone receptor (PR) signaling pathway - cell viability counter screen (AID 1346798); also: series mostly up to about 92 µM; nearly all actives have a fitted effect of over 50% in size
Procedure, shortened: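 PR-UAS-bla HEK293T cells, 3,000/well in 2% charcoal-stripped FBS medium, dosed with compounds plus R5020 agonist and incubated 16 h at 37C. Viability then measured in the same wells by CellTiter-Glo luminescence after 30 min at RT.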

[8] = qHTS assay to identify small molecule agonists of the progesterone receptor (PR) signaling pathway - cell viability counter screen (AID 1346799; calls by dose curve; also: nearly all actives have a fitted effect of over 45% in size)
Procedure, shortened: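 Counter screen in the PR-UAS-bla HEK293T wells (2% charcoal-stripped FBS, 16 h compound exposure at 37 C) after the bla read. CellTiter-Glo added, 30 min at room temperature, luminescence read as cell viability.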

[9] = qHTS assay to identify small molecule antagonists of the TGF-beta/Smad signaling pathway - cell viability counter screen (AID 1346824); also: nearly all actives have a fitted effect of over 50% in size
Procedure, shortened: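 Cytotoxicity counter-screen run in the same wells as the beta-lactamase Smad reporter read: CellTiter-Glo luminescence after 30 min at room temperature. HEK 293T SBE-bla cells had 5 hr compound exposure at 37 C with TGF-beta1 (0.25 ng/mL stock).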

[10] = qHTS assay to identify small molecule agonists of the TGF-beta/Smad signaling pathway - cell viability counter screen (AID 1346829); also: top concentration of the series differs between compounds; nearly all actives have a fitted effect of over 45% in size
Procedure, shortened: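 Tox21 qHTS format: SBE-bla HEK 293T cells treated with DMSO-dissolved compounds for 5 hr; CellTiter-Glo luminescence after 30 min at room temperature.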

[11] = qHTS assay to identify small molecule agonists of the TGF-beta/Smad signaling pathway (AID 1346859; active = well fitted activation curve with a large enough effect in the signal ratio in the repeat runs, not every such curve was filed as active; the % refers to the signal ratio; also: series mostly up to about 77 µM)
Procedure, shortened: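 SBE-bla HEK293T cells plated overnight, then compound exposure for 5 h at 37 C. Beta-lactamase reporter read with LiveBLAzer B/G FRET substrate after 2 h at room temperature, fluorescence at 405 nm excitation, 460/530 nm emission.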

[12] = qHTS assay to identify small molecule agonists of the estrogen receptor beta (ER-beta) signaling pathway - cell viability counter screen (AID 1259380); also: nearly all actives have a fitted effect of over 30% in size
Procedure, shortened: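 HEK293T ER-beta-UAS-bla; 2% CS-FBS; 6 hr pre-plate, 16 hr cpd at 37C/5% CO2; LiveBLAzer read first, then CellTiter-Glo 30 min RT, luminescence.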

[13] = target: Thyrotropin receptor (Homo sapiens) (UniProt P16473); assay: qHTS assay to identify small molecule antagonists of the thyroid stimulating hormone receptor (TSHR) signaling pathway (AID 1259385; calls by dose curve; also: nearly all actives have a fitted effect of over 20% in size)
Thyrotropin receptor (Homo sapiens), sequence (P16473 whole entry, looked up): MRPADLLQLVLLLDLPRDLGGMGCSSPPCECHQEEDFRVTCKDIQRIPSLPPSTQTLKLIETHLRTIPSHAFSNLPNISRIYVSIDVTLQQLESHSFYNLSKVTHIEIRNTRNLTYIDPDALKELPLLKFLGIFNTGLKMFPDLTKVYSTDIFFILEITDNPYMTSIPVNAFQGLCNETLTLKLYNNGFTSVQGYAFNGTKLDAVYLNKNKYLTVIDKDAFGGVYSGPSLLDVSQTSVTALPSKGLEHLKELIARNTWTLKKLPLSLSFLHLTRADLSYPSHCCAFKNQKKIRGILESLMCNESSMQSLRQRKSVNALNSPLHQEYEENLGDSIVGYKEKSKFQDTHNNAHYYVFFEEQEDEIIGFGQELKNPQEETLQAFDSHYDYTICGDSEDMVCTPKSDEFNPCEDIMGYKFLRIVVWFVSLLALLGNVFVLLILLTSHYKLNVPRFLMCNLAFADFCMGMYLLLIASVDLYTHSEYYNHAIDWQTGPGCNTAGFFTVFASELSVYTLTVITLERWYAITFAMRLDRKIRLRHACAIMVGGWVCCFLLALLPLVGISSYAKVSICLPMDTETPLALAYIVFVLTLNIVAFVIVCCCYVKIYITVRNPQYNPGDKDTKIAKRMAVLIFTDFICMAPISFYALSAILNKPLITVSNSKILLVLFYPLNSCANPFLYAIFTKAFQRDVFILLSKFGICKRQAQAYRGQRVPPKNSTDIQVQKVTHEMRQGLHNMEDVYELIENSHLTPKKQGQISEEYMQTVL
Procedure, shortened: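 Antagonist mode: compound-treated TSHR-expressing HEK293 cells were stimulated with 1.5 ng/mL TSH (final) in presence of Ro20-1724 for 30 min at RT. HTRF cAMP detection after 1 h; each compound tested at 15 concentrations, triplicate.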

[14] = target: Progesterone receptor (Homo sapiens) (UniProt P06401); assay: qHTS assay to identify small molecule agonists of the progesterone receptor (PR) signaling pathway (AID 1346784; calls by dose curve; also: nearly all actives have a fitted effect of over 30% in size)
Progesterone receptor (Homo sapiens), sequence (P06401 whole entry, looked up): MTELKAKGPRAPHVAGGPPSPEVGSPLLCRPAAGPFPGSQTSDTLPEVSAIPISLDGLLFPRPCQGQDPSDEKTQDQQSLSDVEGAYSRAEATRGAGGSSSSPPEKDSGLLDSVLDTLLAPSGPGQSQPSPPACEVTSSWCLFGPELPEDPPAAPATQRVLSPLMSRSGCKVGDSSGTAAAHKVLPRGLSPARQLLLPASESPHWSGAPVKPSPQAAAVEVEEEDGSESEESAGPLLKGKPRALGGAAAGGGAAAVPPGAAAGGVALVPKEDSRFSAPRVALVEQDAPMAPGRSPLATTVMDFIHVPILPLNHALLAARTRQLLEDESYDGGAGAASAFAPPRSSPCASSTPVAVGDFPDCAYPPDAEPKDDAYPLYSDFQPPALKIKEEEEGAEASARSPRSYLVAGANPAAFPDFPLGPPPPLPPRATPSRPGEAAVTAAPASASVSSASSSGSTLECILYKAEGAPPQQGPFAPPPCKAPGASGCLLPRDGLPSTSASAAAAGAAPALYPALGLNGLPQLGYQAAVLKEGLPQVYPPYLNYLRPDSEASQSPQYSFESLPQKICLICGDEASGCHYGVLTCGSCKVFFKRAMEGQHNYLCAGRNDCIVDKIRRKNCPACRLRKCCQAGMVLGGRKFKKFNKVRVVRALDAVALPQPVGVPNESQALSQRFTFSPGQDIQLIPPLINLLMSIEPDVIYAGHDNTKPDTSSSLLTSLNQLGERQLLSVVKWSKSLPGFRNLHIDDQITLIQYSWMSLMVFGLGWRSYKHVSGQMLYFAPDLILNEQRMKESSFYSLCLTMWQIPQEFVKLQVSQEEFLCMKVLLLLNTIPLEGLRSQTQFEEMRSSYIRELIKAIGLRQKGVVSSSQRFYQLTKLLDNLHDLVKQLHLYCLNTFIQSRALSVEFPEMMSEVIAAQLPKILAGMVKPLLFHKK
Procedure, shortened: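 PR-UAS-bla HEK 293T cells (beta-lactamase reporter under UAS) in 2% charcoal-stripped FBS, dosed with 23 nL compound after 6 hr, incubated 16hr at 37C. LiveBLAzer B/G FRET substrate added, fluorescence read after 2 hours.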

[15] = target: Progesterone receptor (Homo sapiens) (UniProt P06401); assay: qHTS assay to identify small molecule antagonists of the progesterone receptor (PR) signaling pathway (AID 1346795; active = well fitted inhibition curve with a large enough effect in the signal ratio in the repeat runs, not every such curve was filed as active; the % refers to the signal ratio)
Procedure, shortened: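 PR-UAS-bla HEK293T cells with beta-lactamase reporter under UAS control, in 2% charcoal-stripped FBS, treated with compounds plus 1 nM promegestone (R5020, final) for 16 hr at 37C. Read-out: FRET beta-lactamase substrate fluorescence after 2 hr at room temperature.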

[16] = target: Thyrotropin-releasing hormone receptor (Homo sapiens) (UniProt P34981); assay: qHTS assay to identify small molecule antagonists of the thyrotropin-releasing hormone receptor (TRHR) signaling pathway (AID 1346877; active = well fitted inhibition curve with a large enough effect in the repeat runs, not every such curve was filed as active; also: series mostly up to about 51 µM)
Thyrotropin-releasing hormone receptor (Homo sapiens), sequence (P34981 whole entry, looked up): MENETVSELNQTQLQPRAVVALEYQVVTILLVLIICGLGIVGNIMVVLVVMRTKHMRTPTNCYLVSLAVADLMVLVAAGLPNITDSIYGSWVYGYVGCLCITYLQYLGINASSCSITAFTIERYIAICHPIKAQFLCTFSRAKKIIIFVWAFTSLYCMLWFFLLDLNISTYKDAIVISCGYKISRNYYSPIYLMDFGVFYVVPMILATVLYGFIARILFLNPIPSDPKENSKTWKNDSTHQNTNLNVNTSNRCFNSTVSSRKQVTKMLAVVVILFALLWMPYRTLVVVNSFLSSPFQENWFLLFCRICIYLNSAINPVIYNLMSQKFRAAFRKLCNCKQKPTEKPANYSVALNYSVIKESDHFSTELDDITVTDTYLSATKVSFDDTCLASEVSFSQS
Procedure, shortened: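 Intracellular calcium fluorescence, read kinetically every second over 3 min, reports TRH-evoked signalling in HEK293 cells carrying TRHR. Test compounds were added 5 min ahead of a 1 nM TRH challenge.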

[17] = target: Thyrotropin-releasing hormone receptor (Homo sapiens) (UniProt P34981); assay: qHTS assay to identify small molecule agonists of the thyrotropin-releasing hormone receptor (TRHR) signaling pathway (AID 1346891; calls by dose curve; also: series mostly up to about 58 µM)
Procedure, shortened: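 HEK293 cells expressing TRHR plated 18 h at 37 C/5% CO2, calcium dye-loaded 2 h at 37 C, then compound added (agonist mode); kinetic calcium fluorescence read 3 min at 1 s intervals; 15 concentrations in triplicate.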

Row | Compound | Potency [1] | Potency [2] | outcome [3] | outcome [4] | outcome [5] | Potency [6] | Potency [7] | Potency [8] | outcome [9] | outcome [10] | outcome [11] | Potency [12] | outcome [13] | Potency [14] | Potency [15] | outcome [16] | Potency [17]
1 | C[N+](C)(C)CCCCCCCCCC[N+](C)(C)C | inactive | inactive | inactive | inactive | inactive | inactive | inactive | inactive | inactive | inactive | inactive | – | – | – | – | – | –
2 | O=C(O)CC(C(=O)O)S(=O)(=O)O (centres undefined) | 30.6 µM (active) | inactive | inactive | inactive | inactive | inactive | – | inactive | inactive | inactive | inactive | inactive | – | – | – | – | –
3 | NCCCC(N)(C(=O)O)C(F)F (centres undefined) | inactive | inactive | inactive | – | inactive | inactive | inactive | inactive | inactive | – | – | inactive | inactive | inactive | inactive | – | –
4 | COc1cc2c(cc1OC)-c1cc3ccc(OC)c(OC)c3c[n+]1CC2 | inactive | 49 µM (active) | inactive | – | – | 61.7 µM (active) | – | inactive | inactive | inactive | – | inactive | – | inactive | inactive | inactive | inactive
5 | CC(C)COC(=O)c1ccc(N)cc1 | inactive | inactive | inactive | – | inactive | inactive | inactive | inactive | – | inactive | inactive | – | – | inactive | – | inactive | –
6 | CCCCCC(C)N (centres undefined) | inactive | inactive | inactive | – | inactive | inactive | – | inactive | inactive | inactive | – | inactive | inactive | inactive | – | inactive | –
7 | Cc1coc2ccccc2c1=O | inactive | inactive | inactive | – | inactive | inactive | inactive | inactive | inactive | inactive | – | inactive | inactive | inactive | – | inactive | inactive
8 | Clc1cc(Cl)c(Cl)nc1Cl | inactive | inactive | inactive | – | inactive | inactive | inactive | inactive | inactive | inactive | inactive | inactive | inactive | inactive | – | inactive | inactive
9 | O=S(=O)(O)c1cccc(S(=O)(=O)O)c1 | inactive | inactive | inactive | inactive | inactive | inactive | inactive | inactive | inactive | inactive | inactive | inactive | – | – | inactive | – | –
10 | [Ca+2] | inactive | inactive | inactive | – | inactive | inactive | inactive | – | inactive | inactive | inactive | inactive | inactive | inactive | inactive | – | –
